HTT ATP protect = cytoprotection in Huntington HTT-Q103 PC12 cell model. PC12 HTT-Q103 induced, cytoprotection, ATP luminescence, 40 h. Potency, µM (series often up to 56.4 µM), inactives show cytoprotection (ATP increase), usual class: activators. 230,000 compounds, 0.14% hits; active means well fitted curve in the direction sought with a large enough effect; inconclusive means small, poorly fitted or top-dose-only effect, or another doubt; inactive means no such curve, though single readings can be large; an effect the other way counts as inactive or inconclusive; further: potency means the concentration at half of the fitted maximal effect; % of control where 0% means no effect; nearly all actives have a fitted effect of over 45% in size
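Compounds added alongside 100 nM tebufenozide, which induces toxic Q103 huntingtin exon 1-GFP in stable PC12 cells; surviving cells quantified by luminescent ATP measurement. Medium: phenol red-free DMEM, 5% equine and 5% calf serum.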
ALDH1A1 inh = inhibitors of human aldehyde dehydrogenase 1A1; Purified ALDH1A1, NADH fluorescence, propionaldehyde substrate; AID 1030; Potency, µM (doses to about 75.3 µM), inactives show at the highest dose activity, negative = inhibition, actives largely listed as inhibitors; P00352; 220,000 compounds, 7.3% hits;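 further: potency means the concentration at half of the fitted maximal effect; plate controls were no enzyme wells and a reference inhibitor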
HTT aggregate = reduces HttQ103-GFP aggregates in PC12 cells; PC12 HttQ103-GFP aggregates, Acumen cytometry, 40 h; Potency, µM (series often up to 46.1 µM), for inactives: at the top dose activity change, negative = inhibition, usual class: inhibitors; 220,000 compounds, 1.1% hits; active means well fitted curve in the direction sought with a large enough effect; inconclusive means small, poorly fitted or top-dose-only effect, or another doubt; inactive means no such curve, though single readings can be large; an effect the other way counts as inactive or inconclusive; further: potency means the concentration at half of the fitted maximal effect; on the % scale 0 is the no-effect control and ±100 the full control effect; nearly all actives have a fitted effect of over 60% in size
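PC12 cells with ecdysone-inducible HTT exon1 Q103-GFP, induced by 100 nM tebufenozide, given compounds in a concentration series. GFP aggregates (1–25 um, 6 SD above background) counted in lysates by laser-scanning cytometry, 488 nm excitation.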
HPGD inh = inhibitors of human 15-hydroxyprostaglandin dehydrogenase (HPGD). P15428. purified HPGD, NADH fluorescence kinetic, PGE2 substrate. Potency, µM, inactives show top-dose activity change, negative = inhibition, actives largely listed as inhibitors. 150,000 compounds, 4.3% hits; further: potency means the concentration at half of the fitted maximal effect; on the % scale 0 is the no-effect control and ±100 the full control effect
Target sequence (P15428 whole entry, looked up): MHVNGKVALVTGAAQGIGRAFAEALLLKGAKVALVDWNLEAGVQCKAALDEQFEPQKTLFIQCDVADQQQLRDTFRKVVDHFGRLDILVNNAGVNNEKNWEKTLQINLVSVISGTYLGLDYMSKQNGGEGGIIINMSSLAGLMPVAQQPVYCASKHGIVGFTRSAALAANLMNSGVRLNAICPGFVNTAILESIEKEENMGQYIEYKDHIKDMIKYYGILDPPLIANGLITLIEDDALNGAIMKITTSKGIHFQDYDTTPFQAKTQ
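20 nM HPGD preincubated 15 min at room temperature with compound in 50 mM Tris-HCl pH 8, 0.01% Tween 20. Started with 1 mM NAD+ and 30 uM prostaglandin E2; NADH fluorescence (360/450 nm) read 5 times over 30-s intervals, last minus first.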
PNC inhibitor = perinucleolar compartment assembly inhibition; PC3M PTB-GFP, PNC prevalence imaging, 16 h; active compounds read low; activity change (PNC), negative = inhibition, % at 10 µM; 140,000 compounds, 3.1% hits;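 active means readout at or below -70, meaning at least 70% loss of cells showing the perinucleolar compartment, a nuclear body marking cancer cells; inconclusive means readout between -30 and a set limit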;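 further: plate controls were DMSO wells for no effect and camptothecin positive control wells for full effect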
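Read-out is percentage of cells bearing a perinucleolar compartment, from automated 20x imaging of fixed, Hoechst-stained PC3M PTB-GFP cells. Cells were seeded 4 h, then exposed 16 h to compound (23 nl of library stock) in duplicate plates.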
GoLoco inh red = inhibitors of human Gai1-RGS12 GoLoco interaction (red fluorophore); Potency, µM (highest dose often 61.6 µM), for the others: top-dose activity, negative = inhibition, usual class: inhibitors; Gai1:RGS12 GoLoco peptide FP, rhodamine, 10 min; P63096; AID 880; 230,000 compounds, 0.44% hits; active means well fitted inhibition curve with a large enough effect, not every such curve was filed as active; inactive means no such curve, though single readings can be large or run the other way; further: potency means the concentration at half of the fitted maximal effect; on the % scale 0 is the no-effect control and ±100 the full control effect; nearly all actives have a fitted effect of over 30% in size
Target sequence (P63096 whole entry, looked up): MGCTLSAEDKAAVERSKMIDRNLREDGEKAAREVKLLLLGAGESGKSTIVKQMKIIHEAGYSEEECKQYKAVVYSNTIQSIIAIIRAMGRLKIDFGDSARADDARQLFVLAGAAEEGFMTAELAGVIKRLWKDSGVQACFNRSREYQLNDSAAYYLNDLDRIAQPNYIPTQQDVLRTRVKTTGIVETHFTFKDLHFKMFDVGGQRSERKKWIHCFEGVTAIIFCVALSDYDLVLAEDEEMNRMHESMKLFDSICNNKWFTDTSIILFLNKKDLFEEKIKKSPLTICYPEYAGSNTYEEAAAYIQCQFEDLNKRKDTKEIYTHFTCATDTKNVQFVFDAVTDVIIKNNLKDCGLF
* = called active by the depositor; u = inconclusive; x = not tested or not shown; ! = not active in a repeat; [ ] = dose if it differs, or a comment. This is a sample that favours compounds with a hit; in the whole collection about 11% have one here. Unless noted, the call rests on the fitted dose curve; in most records, active means well fitted inhibition curve with a large enough effect (not every such curve was filed as active); inconclusive means small, poorly fitted or top-dose-only effect, or another doubt; inactive means no such curve, though single readings can be large or run the other way.

SMILES	HTT ATP protect	ALDH1A1 inh	HTT aggregate	HPGD inh	PNC inhibitor	GoLoco inh red
O=C1NC(=O)N(CCc2ccc(F)cc2)C(=O)/C1=C/c1cccs1	-12%	1.4µM*	0%	x	x	18%
CCBr	-28%	u	x	1%	x	-13%
O=C1NC(=S)N(Cc2ccco2)C(=O)/C1=C\c1cccs1	u	18µM*	-2%	x	x	167%
COC(=O)[C@]1(C)CC[C@@]2(C)CC[C@@]3(C)C4=CCc5c(cc(O)c(O)c5C)[C@]4(C)CC[C@@]3(C)C2C1 (some centres undefined)	x	5%	x	28µM*	x	1%
COc1ccc(N2C(=O)/C(=C/c3cccs3)C(=O)NC2=S)cc1	-3%[10 µM]	x	-1%[9.22 µM]	x	x	11%
COc1cc2c(cc1OC)C(C(=O)NCCC(C)C)C1CCCCN1C2=O (centres undefined)	2%[10 µM]	u	8%	-28%	-119*	-1%
CC(=O)[C@@]1(O)CC[C@H]2[C@@H]3CC=C4C[C@@H](O)CC[C@]4(C)[C@H]3CC[C@@]21C	x	6%	-2%	1%	u	4%
COc1cc(/C=C/[N+](=O)[O-])ccc1O	x	u	25µM*	-24%	-84*	3%
CN1C(=O)C(=Cc2ccc(SC3CCCCC3)o2)C(=O)N(C)C1=O	-14%	14µM*	-21%	x	x	49%
O=C(Cl)c1ccccc1F	u	u	x	-14%	x	3%
S=C=Nc1cccc2ccccc12	12%	u	x	u	x	-14%
N[C@@H](Cc1cc(O)c(O)cc1O)C(=O)O	-2%[1.9 µM]	x	x	x	x	x
C[C@]1(O)CC[C@H]2[C@@H]3[C@@H](O)CC4=CC(=O)CC[C@@]4(C)[C@H]3CC[C@]21C	-4%[10 µM]	20%[13.5 µM]	x	-3%	x	3%[14.2 µM]
CN1CCN(c2cc([N+](=O)[O-])ccc2Cl)CC1	-20%	6%	2%	x	x	2%
CC1CCCN(c2ccc(C(=O)N3CCC4(CC3)OCCO4)cc2[N+](=O)[O-])C1 (centres undefined)	u	u	14%	x	x	-4%
COC(=O)[C@@]1(Cc2ccccc2)[C@H]2c3cc(C(=O)N(C)C)[nH]c3C[C@H]2CN1C(=O)c1ccccc1	1%	3%	x	-1%	x	8%
COc1ccc(CN2C(=O)NC(=O)/C(=C/c3ccc([N+](=O)[O-])s3)C2=O)cc1	8%[10 µM]	4µM*	-8%[9.22 µM]	x	x	41%
Cc1cc2ccccc2n1CCNC(=O)COc1ccccc1	28%[10 µM]	3%	u	-5%	-103*	0%
CCOC(=O)c1c(C)n(Cc2ccccc2)c2ccc(OCC(O)Cn3nc(C)cc3C)cc12 (centres undefined)	2%[10 µM]	u	u	-13%	-80*	6%
Nc1nc(N)c(N=Nc2ccc([As](=O)(O)O)c(O)c2)c(N)n1	-9%[10 µM]	9%[13.5 µM]	x	-3%	x	0%[14.2 µM]
COC(=O)CCC(=O)Nc1sc(Cc2ccccc2)c(C)c1C(N)=O	16%[10 µM]	2µM*	5%[9.22 µM]	x	x	-23%
Cc1cc(NC(=O)CCC(=O)N2CCC3(CC2)OCCO3)no1	-6%	-1%	5%	-18%	-84*	9%
C=CC(=O)OCC(C)C	4%	16%	x	-9%	x	-11%
Cc1ccc(C(=O)c2ccc(CC(=O)O)n2C)cc1	-98%	2%	-3%[20.6 µM]	16µM*!	x	3%
C=CCN1C(=O)/C(=C/c2ccc(N3CCOCC3)o2)C(=O)NC1=S	-7%[0.074 µM]	-6%	-4%	28µM*	50	16%
SMILES	HTT ATP protect	ALDH1A1 inh	HTT aggregate	HPGD inh	PNC inhibitor	GoLoco inh red
Clc1ccc(OCC#CCN2CCOCC2)cc1	-18%	u	-10%[9.22 µM]	x	x	-1%
CNC(=O)OCCc1n(C)cc[n+]1C	-10%[10 µM]	6%	7%	-6%	4	1.6µM*
C[C@H](NC(C)(C)C)C(=O)c1cccc(Cl)c1	u	u	1%	-3%	x	9%[21.6 µM]
C[C@H]1CC[C@@]2(NC1)O[C@@H]1C[C@@H]3[C@@H]4CC=C5C[C@@H](O)CC[C@]5(C)[C@@H]4CC[C@]3(C)[C@H]1[C@@H]2C	-13%[10 µM]	9%[13.5 µM]	x	-6%	x	4%[14.2 µM]
O=C(O)c1ccccc1Nc1cccc(C(F)(F)F)c1	-1%	9%	4%	28µM*!	16	10%
Cc1cccc(N2C(=O)NC(=O)/C(=C\c3ccc(N4CCOCC4)cc3)C2=O)c1	13%[10 µM]	x	-1%[9.22 µM]	x	x	20%
Nc1cc(Cl)c2nonc2c1[N+](=O)[O-]	-15%[10 µM]	20µM*	4.5µM*	u	u	-6%
COc1cc2c(cc1OC)-c1c(O)c(OC)cc3c1[C@H](C2)N(C)CC3	-18%[1.9 µM]	u	x	u	x	11µM*
ClC(Cl)=C(Cl)Cl	-5%	14%	x	-5%	x	14%
O=C(O)[C@H]1CCN1	-3%[1.9 µM]	x	x	x	x	x
CCN1C(=O)/C(=C/c2ccc(N(CC)CC)cc2OC)C(=O)NC1=S	4%[10 µM]	10µM*	-4%[9.22 µM]	x	x	76%
O=C(c1cc(S(=O)(=O)N2CCCCC2)ccc1F)N1CCC2(CC1)OCCO2	10%	u	-1%	-5%	-3	-12%
CC(=O)[C@@H]1CC[C@@H]2[C@H]3CC[C@H]4C[C@@H](O)CC[C@]4(C)[C@@H]3C(=O)C[C@]21C	-13%[1.9 µM]	x	x	x	x	x
O=C(NCNC(=O)N[C@H]1C(=O)NC(=O)N1CO)N[C@H]1C(=O)NC(=O)N1CO	-41%[17.1 µM]	7%[20.9 µM]	x	-5%	x	6%[21.6 µM]
O=C1NC(=O)N(c2ccccc2)C(=O)/C1=C\c1ccccc1[N+](=O)[O-]	-7%[10 µM]	x	-2%[9.22 µM]	x	x	0%
O=c1c2ccccc2nc(/C=C/c2ccc(O)cc2)n1-c1cccc(O)c1	-7%	u	1%	x	x	20%
COc1ccc(/C=C2\C(=O)NC(=O)N(Cc3ccccc3)C2=O)c(OC)c1OC	-26%	10µM*	u	x	x	35%
CCOc1ccc(-n2c(O)c(N=Nc3c(C)n(C)n(-c4ccccc4)c3=O)c(=O)[nH]c2=O)cc1	5%[10 µM]	16µM*	21%[9.22 µM]	x	x	14%
Cc1ccc(-c2nc3ccccc3c(=O)n2-c2cccc(O)c2)cc1	-68%	u	-13%	x	x	14%
Cc1cc(N2C(=O)C3CCCN3C2c2sccc2C)no1 (centres undefined)	-9%	1.6µM*	u	x	-1	x
O=c1c2ccccc2nc(-c2ccoc2)n1-c1ccccc1Cl	10%	16µM*	-3%	-20%	12	2%
O=C(Oc1ccccc1)N1CCC[C@@]2(CCN(Cc3cc(C(F)(F)F)cc(C(F)(F)F)c3)C2)C1	1%	1%	x	1%	x	0%
CN=C=O	11%	-1%	x	-11%	x	1%
